# Compound activity from PubChem BioAssay.
# Hits are enriched below; roughly 2.4% of the tested compounds scored in any of these assays.
# Rango complex inh = qHTS Assay for Inhibitors of Rango (Ran-regulated importin-beta cargo) - Importin beta complex formation; Importin subunit beta-1 (Homo sapiens), Q14974; Rango CFP/YFP FRET sensor + importin beta, 45 min; Potency, µM (titrated, usually from 92.2 µM), for inactives: top-dose inhibition of complex formation; actives 0.031% (n = 340,000); AID 540263, 2011; calls by dose curve;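 also: 0% = DMSO wells and 100% = buffer wells lacking importin beta; nearly all actives have a fitted effect of over 15% in size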
#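 FRET biosensor Rango (snurportin 1 IBB between N-terminal EYFP and C-terminal Cerulean), 50 nM in PBS/1 mM DTT/0.02% Tween-20/0.1% BSA, preincubated 5 min RT with compound; 0.125 microM importin beta added, 45 min RT, CFP/YFP FRET ratio read.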
# ALOX12 inh = Primary qHTS assay for inhibitors of human arachidonate 12S-lipoxygenase (ALOX12): Round 2. purified 12hLO, xylenol orange hydroperoxide absorbance. Polyunsaturated fatty acid lipoxygenase ALOX12 (Homo sapiens), P18054. actives 1.1% (n = 580,000). Potency, µM (highest dose often 108 µM), for inactives: at the highest dose activity change, negative = inhibition, actives largely listed as inhibitors; also: % is scaled to controls: 0 for no effect and ±100 for the full control effect
#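 Hydroperoxide product was detected by ferrous iron/xylenol orange as the 573 to 405 nm absorbance ratio. Arachidonic acid at 40 uM (final) was turned over for 30 min at room temperature by 150 nM human 12hLO, pH 7.0 Hepes buffer, after 15 min compound preincubation.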
# ClpP mod = qHTS Assay for Activators of ClpP | purified B. subtilis ClpP, FRET peptide cleavage, 20 min | Potency, µM (series often up to 57.5 µM), for the others: top-dose activity change, negative = active | actives 1.9% (n = 340,000) | AID 651965, 2013; active = well fitted falling curve with a large enough effect; inconclusive = small, poorly fitted or top-dose-only effect; inactive = no such curve, though single readings can be large or run the other way; also: the source files actives as falling curves though it sought activators and does not explain the sign; nearly all actives have a fitted effect of over 65% in size
# Target sequence (P80244 whole entry, looked up): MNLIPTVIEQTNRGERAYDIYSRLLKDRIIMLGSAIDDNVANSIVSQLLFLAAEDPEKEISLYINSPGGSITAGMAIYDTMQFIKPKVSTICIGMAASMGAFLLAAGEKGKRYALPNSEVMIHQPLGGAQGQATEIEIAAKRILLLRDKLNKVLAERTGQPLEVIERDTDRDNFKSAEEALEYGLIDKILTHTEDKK
#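 FRET quenching reversal measured ClpP activation: 10 microg/mL B. subtilis ClpP at pH 8 with the FRET-FV decapeptide, read at 430 nm after 320 nm excitation. The 20-min minus 0-min signal was scaled between DMSO/no-enzyme wells and ADEP (5.8 microM final).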
# TDP1 inh = qHTS Assay for Inhibitors of Tyrosyl-DNA Phosphodiesterase (TDP1). recombinant TDP1, AlphaScreen DNA substrate cleavage. Potency, µM (doses to about 130 µM), inactives show at the top dose activity change, negative = inhibition, hits mostly inhibitors. AID 485290, 2010. actives 0.28% (n = 350,000); also: % is scaled to controls: 0 for no effect and ±100 for the full control effect; nearly all actives have a fitted effect of over 40% in size
#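 AlphaScreen read-out: signal falls as enzyme removes the 3' tyrosine-FITC from a 5'-biotinylated DNA oligo (15 nM, 5 min, RT). Enzyme was E. coli-made recombinant Tdp1 at 1 nM, exposed to compound for 15 min beforehand; beads 10 ug/ml, 10 min.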
# TSG101-PTAP inh = qHTS Assay for Iinhibitors of HIV-1 Budding by Blocking the Interaction of PTAP/TSG101 | 340,000 tested, under 10 active | Fluorescence polarization, FITC-PTAP peptide / Tsg101 binding | Potency, µM (series often up to 115 µM), for the others: at the top dose activity change, negative = inhibition, actives largely listed as inhibitors | Tumor susceptibility gene 101 protein (Homo sapiens), Q99816; active = well fitted inhibition curve with a large enough effect in the main read-out, with a control signal flat, not every such curve was filed as active; inconclusive = small, poorly fitted or top-dose-only effect, or effect the other way, or a change in a side signal; inactive = no such curve, though single readings can be large or run the other way; also: % of control where 0% means no effect
#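 FP read-out: FITC-PTAP peptide, 50 nM final, binding Tsg101 binding domain, 10 uM final; 20 min, r.t.; 10 mM HEPES pH 7.5, 0.15 M NaCl, 0.01% Tween 20, 3 mM EDTA, 0.1 mM TCEP.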
# Rango dissoc inh = qHTS Assay for Inhibitors of RanGTP induced Rango (Ran-regulated importin-beta cargo) - Importin beta complex dissociation; Biochemical FRET Rango-importin beta, RanGTP-induced dissociation; Potency, µM (highest dose often 46.1 µM), inactives show at the highest dose activity change, negative = inhibition; Snurportin-1 (Homo sapiens) + GTP-binding nuclear protein Ran (Homo sapiens) + Importin …; AID 540253, 2011; actives 0.071% (n = 340,000); calls by dose curve; also: % of control where 0% means no effect; nearly all actives have a fitted effect of over 45% in size
#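 Rango FRET biosensor (snurportin-1 IBB flanked by N-terminal EYFP and C-terminal CFP10) at 0.1 uM, with 0.25 uM importin beta in PBS, 1mM DTT, 0.02% Tween-20, 0.1% BSA. 0.6 uM Ran, 2mM GTP and 0.2 uM RCC1 were then added for 45 min at room temperature. Inhibition read as loss of FRET rise.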
# * = called active by the depositor; ? = inconclusive; . = no result shown; [ ] = dose if it differs, or a comment. Unless noted, calls follow the shape of the dose curve; as a rule, active = well fitted curve in the direction sought with a large enough effect; inconclusive = small, poorly fitted or top-dose-only effect, or another doubt; inactive = no such curve, though single readings can be large; an effect the other way counts as inactive or inconclusive. Potency is read from the fitted curve at half-maximal effect.
SMILES,Rango complex inh,ALOX12 inh,ClpP mod,TDP1 inh,TSG101-PTAP inh,Rango dissoc inh
S=C(Nc1ccc(Oc2ccccc2)cc1)NC1CCCCC1,-1%,?,-1%,0%,-1%,1%
Cc1ccc(S(=O)(=O)/C(C#N)=C/c2c(N3CCC(C(N)=O)CC3)nc3ccccn3c2=O)cc1,?,?,-3%,4%,-5%,13µM*
O=C(CCN1C(=O)NC2(CCCCC2)C1=O)Nc1cnc2ccccc2c1,.,41%,.,.,.,.
S=c1nccc(-c2cccs2)[nH]1,-1%,-13%,0%,0%,0%,-15%
N#C[C@@H](c1ccccc1)C1CCN(S(=O)(=O)CCCCl)CC1,.,-4%,.,.,.,.
O=C(Nc1sc2c(c1C(=O)O)CCCCC2)c1ccco1,0%,0%,-4%,0%,-6%,8%
COc1cc(F)ccc1-c1nccc2c(=O)cc(N3CCOCC3)oc12,.,3%[176 µM],.,.,.,.
CCOc1ccccc1C(=O)N1CCC2(CC1)CC(O)CCO2 (stereo not drawn),.,44%,.,.,.,.
O=C(O)Cc1nc(-c2cccnc2)sc1-c1ccc(Br)cc1,-1%,28µM*,.,0%,-1%,19%
Cc1cccc(OCCCCn2c(C3CC(=O)N(c4ccc(C)cc4C)C3)nc3ccccc32)c1 (stereo not drawn),.,18µM*,-29%,10%,.,.
C=CCNC(=O)c1ccc([N+](=O)[O-])c(Cl)c1,?,10%,.,0%,0%,7%
COc1ccc(C(CC(=O)O)c2cc(OC)c(OC)c(OC)c2)cc1OC (stereo not drawn),-1%,?,32µM*,.,-1%,2%
CC(=O)Nc1ccc2c(c1)C(=O)N(C1CCCCC1)C2=O,0%,9%,25µM*,7%,0%,-12%
Cc1ccc(-c2noc(CCC(=O)NCCN3CCOCC3)n2)cc1,0%,0%,-3%,6%,1%,2%
O=C(c1n[nH]c2ccccc12)N1CCC2(CC1)CC(N1CCOCC1)CCO2 (stereo not drawn),.,15%,.,.,.,.
Cc1ccc(-c2ccc(/C=C/C(=O)c3ccccc3)o2)cc1Cl,.,11µM*,.,.,.,.
CCCC(=O)Nc1ccccc1C(=O)OC/C(=N/O)c1ccc(OC)cc1,.,-3%,.,.,.,.
CC1OC2(C)OC(=N)C1(C#N)C(C#N)(C#N)C2c1ccccc1 (stereo not drawn),?,?,25µM*,0%,-3%,?
COc1c(O)c(=O)n2c3ccccc3c3ccnc1c32,?,-8%,0%,.,-4%,?
C/C(=N\Nc1ccccc1Br)c1ccc(-c2ccccc2)cc1,.,0.71µM*,.,.,.,.
CCOC(=O)COc1ccc2c(c1)C(=O)CC(C)(c1cccnc1)O2 (stereo not drawn),0%,18%,28µM*,5%,-7%,-12%
N#C/C(=C/c1ccc(N2CCCCCC2)o1)c1ccc(F)cc1,?,.,32µM*,.,?,?
COc1ccc(NC(=O)Nc2ccc(F)cc2F)c(OC)c1,.,-1%,.,.,.,.
Oc1ccccc1/C=N/Nc1ccccc1,0%,32µM*,.,3%,2%,19%
COc1ccc(C(=O)/C(=C/c2ccco2)c2nc3ccccc3o2)cc1,.,14µM*,.,.,.,.
O=C(C=Cc1ccco1)c1ccco1,?,8.9µM*,-4%,.,1%,-13%
